Test results from PubChem BioAssay (EPA / NIEHS).
Active and inactive are the calls of the source. Rule for the calls: active = hit-call score of the fitted dose curve at least 0.9, where 1 is the maximum; inactive = score below 0.9.

Experiments:
[1] = APR_HepG2_CellLoss_72hr: Apredica 72-hour HepG2 Assay for Cell Loss (AID 2282915); settings: high-content imaging
Method in brief: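 HepG2 cells exposed 72 h to compound at 0.39–200 uM (10 concentrations, duplicate) in 0.5% DMSO. Fixed with 3.7% formaldehyde and Hoechst 33342-stained. Imaged at 20x; nuclear count gives cell number, fitted bidirectionally versus DMSO.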

[2] = APR_HepG2_P-H2AX_72hr: Apredica 72-hour HepG2 Assay for H2AX Phosphorylation (AID 2282916); settings: imaging, actives raise or lower the signal;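 note: phospho-histone H2A.x immunostain intensity per cell marking DNA damage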
Method in brief: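 HepG2 cells treated 72 h at 0.39–200 uM, 0.5% DMSO final, duplicates. Formaldehyde-fixed, Triton-permeabilised, immunostained for phospho-H2A.x with Hoechst; fluorescence imaged at 20x, bidirectional fit versus DMSO.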

[3] = APR_HepG2_MitoMembPot_72hr: Apredica 72-hour HepG2 Assay for Mitochondrial Membrane Potential (AID 2282917); settings: imaging, actives raise or lower the signal
Method in brief: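 HepG2 cells dosed 72 hr with compound at 0.39–200 uM in duplicate, 0.5% v/v DMSO final. Mitochondria stained with 250 nM MitoTracker Red CMXRos for 30 min before formaldehyde fixation, imaged by high-content fluorescence; bidirectional fit versus DMSO.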

[4] = APR_HepG2_MitoticArrest_72hr: Apredica 72-hour HepG2 Assay for Mitotic Arrest (AID 2282918); settings: high-content imaging, actives raise or lower the signal
Method in brief: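 High-content imaging of fixed human HepG2 cells after 72 h compound exposure (0.39–200 uM, duplicates, 0.5% DMSO); mitotic arrest scored from phospho-histone H3 and nuclear Hoechst staining relative to DMSO.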

[5] = APR_HepG2_MicrotubuleCSK_72hr: Apredica 72-hour HepG2 Assay for Microtubule CSK Stabilty (AID 2282919); settings: HepG2 microtubule cytoskeleton, high-content imaging, actives raise or lower the signal
Method in brief: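 HepG2 cells were exposed 72 hr to compound at 0.39–200 uM in duplicate (0.5% DMSO final), then fixed and permeabilized. Alpha-tubulin immunofluorescence was imaged by high-content microscopy, with bidirectional fitting against DMSO and taxol as positive control.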

[6] = APR_HepG2_P-H2AX_24hr: Apredica 24-hour HepG2 Assay for H2AX Phosphorylation (AID 2282920); settings: high-content imaging, actives raise or lower the signal
Method in brief: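 High-content imaging of phospho-histone H2A.x immunofluorescence, nuclei counterstained with Hoechst 33342, in fixed HepG2 cells. Compounds ran 0.39–200 uM in duplicate for 24 h, final DMSO 0.5%. Signal change fitted both directions against DMSO.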

[7] = APR_HepG2_StressKinase_72hr: Apredica 72-hour HepG2 Assay for Stress Kinase (AID 2282921); settings: HepG2 stress kinase (phospho-c-Jun) imaging, actives raise or lower the signal
Method in brief: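 HepG2 cells treated 72 hr with 0.39–200 uM compound, 0.5% v/v DMSO, duplicate wells. After formaldehyde fixation and Triton permeabilization, stained with anti-phospho-c-Jun (1:500) and Cy3 secondary, imaged at 20x. Fitted in both directions against DMSO.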

[8] = APR_HepG2_p53Act_72hr: Apredica 72-hour HepG2 Assay for p53 Activation (AID 2282923); settings: high-content imaging, actives raise or lower the signal;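 note: average cellular p53 protein immunofluorescence intensity in HepG2 cells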
Method in brief: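 HepG2 cells exposed 72 h to 0.39–200 uM in 0.5% DMSO, duplicates. Fixed, permeabilized cells immunostained for p53 (Cy5) with Hoechst; imaged at 20x, fluorescence analyzed bidirectionally against DMSO.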

[9] = APR_HepG2_MitoMass_72hr: Apredica 72-hour HepG2 Assay for Mitochondrial Mass (AID 2282924); settings: high-content imaging, actives raise or lower the signal;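 note: MitoTracker Red CMXRos stain intensity per cell imaged as mitochondrial mass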
Method in brief: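 HepG2 cells dosed 72 hr at 0.39–200 uM (0.5% DMSO), in duplicate. MitoTracker Red CMXRos 250 nM loaded 30 min before formaldehyde fixation; high-content fluorescence imaging, bidirectional fit versus DMSO.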

[10] = APR_HepG2_StressKinase_24hr: Apredica 24-hour HepG2 Assay for Stress Kinase (AID 2282922); settings: HepG2 stress kinase (phospho-c-Jun) imaging, actives raise or lower the signal
Method in brief: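 HepG2 cells exposed 24 h to 0.39–200 uM compound in duplicate (0.5% v/v DMSO final). Cells fixed in 3.7% formaldehyde, permeabilized and immunostained for phospho-c-Jun; read by high-content fluorescence imaging, fitted bidirectionally against DMSO.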

Measured: AC50

CC1(C)C(C=C(Cl)Cl)C1C(=O)OC(C#N)c1cccc(Oc2ccccc2)c1 (stereo unspecified)
not listed: [10]
inactive: all other assays above

COC(=O)NC(=S)Nc1ccccc1NC(=S)NC(=O)OC
active: [1] 26.1 µM
not listed: [6] | [9] | [10]
inactive: all other assays above

CS(=O)(=O)c1ccc(C(=O)C2C(=O)CCCC2=O)c([N+](=O)[O-])c1
not listed: [6] | [10]
inactive: all other assays above

C=C(C)CN(CC)c1c([N+](=O)[O-])cc(C(F)(F)F)cc1[N+](=O)[O-]
active: [1] 105 µM | [5] 135 µM
not listed: [6] | [9]
inactive: all other assays above

C=CCOC(=O)C(C)(C)OC(=O)c1cc(-n2c(=O)cc(C(F)(F)F)n(C)c2=O)ccc1Cl
inactive: [2] | [7] | [10] | [8]
active: [1] 97.7 µM | [3] 65.2 µM | [4] 90.1 µM | [5] 100 µM

COCC(C)N(C(=O)CCl)c1c(C)csc1C (stereo unspecified)
active: [1] 51.5 µM | [4] 103 µM | [5] 105 µM
not listed: [6] | [10]
inactive: all other assays above

CNC(=O)Oc1cccc2ccccc12
active: [1] 102 µM | [2] 97.3 µM | [3] 76.9 µM | [9] 36 µM
inactive: [4] | [5] | [7] | [8]

CCOc1nc(F)cc2nc(S(=O)(=O)Nc3c(Cl)cccc3Cl)nn12
not listed: [6] | [9] | [10]
inactive: all other assays above

Clc1nc(Cl)nc(Nc2ccccc2Cl)n1
not listed: [6]
inactive: all other assays above

Cc1c(COC(=O)[C@@H]2[C@H](/C=C(\Cl)C(F)(F)F)C2(C)C)cccc1-c1ccccc1
not listed: [6]
inactive: all other assays above

CC(C)Oc1cccc(NC(=O)c2ccccc2C(F)(F)F)c1
active: [1] 131 µM | [5] 100 µM
not listed: [6] | [9]
inactive: all other assays above

CCOc1nc(C(Cl)(Cl)Cl)ns1
not listed: [6] | [9] | [10]
inactive: all other assays above

Nc1cnn(-c2ccccc2)c(=O)c1Cl
not listed: [6]
inactive: all other assays above

CN=C=S
active: [1] 49.2 µM
not listed: [6] | [9] | [10]
inactive: all other assays above

CCC(C)n1c(=O)[nH]c(C)c(Br)c1=O (stereo unspecified)
not listed: [6] | [10]
inactive: all other assays above

Nc1c(Cl)c(F)nc(OCC(=O)O)c1Cl
not listed: [6]
inactive: all other assays above

CSC(=O)c1c(C(F)F)nc(C(F)(F)F)c(C(=O)SC)c1CC(C)C
active: [1] 73.9 µM | [4] 67.7 µM | [5] 64.6 µM
inactive: [2] | [3] | [7] | [8]

CCOP(=S)(OCC)Oc1nc(Cl)n(C(C)C)n1
not listed: [6] | [9] | [10]
inactive: all other assays above

COCC(=O)N(c1c(C)cccc1C)C(C)C(=O)OC (stereo unspecified)
not listed: [6]
inactive: all other assays above

CO/N=C(/C1=NOCCO1)c1ccccc1Oc1ncnc(Oc2ccccc2Cl)c1F
inactive: [2] | [4] | [7] | [8]
active: [1] 6.52 µM | [3] 12.7 µM | [5] 7.25 µM

COC(=O)N(C(=O)N1CO[C@@]2(C(=O)OC)Cc3cc(Cl)ccc3C2=N1)c1ccc(OC(F)(F)F)cc1
not listed: [6] | [9]
inactive: all other assays above

O=C1C2CC=CCC2C(=O)N1SC(Cl)(Cl)Cl (stereo unspecified)
active: [1] 100 µM | [2] 88.1 µM | [4] 100 µM
not listed: [6] | [10]
inactive: all other assays above

O=C(O)c1c(Cl)ccc2cc(Cl)cnc12
not listed: [6] | [8] | [10]
inactive: all other assays above

COP(=O)(OC)O/C(C)=C/C(=O)N(C)C
not listed: [6] | [9]
inactive: all other assays above

COC(=O)NS(=O)(=O)c1ccc(N)cc1
not listed: [6] | [9] | [10]
inactive: all other assays above

CCN(CC)C(=O)C(C)Oc1cccc2ccccc12 (stereo unspecified)
active: [1] 77.6 µM
not listed: [6] | [10]
inactive: all other assays above

Nc1c(Cl)c(Cl)nc(C(=O)O)c1Cl
not listed: [6]
inactive: all other assays above

CCOC(=O)C(C)OC(=O)c1cc(Oc2ccc(C(F)(F)F)cc2Cl)ccc1[N+](=O)[O-] (stereo unspecified)
active: [1] 41 µM | [3] 19.8 µM
not listed: [6]
inactive: all other assays above

Clc1cccc(C(Cl)(Cl)Cl)n1
not listed: [6] | [9] | [10]
inactive: all other assays above

Cc1cc(C)nc(Nc2ccccc2)n1
active: [1] 46.3 µM
not listed: [6]
inactive: all other assays above

O=c1n(Cl)c(=O)n(Cl)c(=O)n1Cl
not listed: [6]
inactive: all other assays above

CC1(C)C(C(=O)OC(C#N)c2cccc(Oc3ccccc3)c2)C1(C)C (stereo unspecified)
active: [1] 70.3 µM | [5] 100 µM
not listed: [6] | [9]
inactive: all other assays above

COP(=S)(OC)Oc1ccc([N+](=O)[O-])c(C)c1
active: [1] 87.9 µM
not listed: [6] | [9] | [10]
inactive: all other assays above

N#Cc1c(Cl)cccc1Cl
not listed: [6] | [10]
inactive: all other assays above

CC(C)N1C(=O)N(c2ccccc2)CSC1=NC(C)(C)C
active: [1] 42.5 µM | [5] 32.6 µM
not listed: [6] | [10]
inactive: all other assays above

Cc1cnc(C2=NC(C)(C(C)C)C(=O)N2)c(C(=O)O)c1 (stereo unspecified)
not listed: [6]
inactive: all other assays above

CCNP(=S)(OC)O/C(C)=C/C(=O)OC(C)C (stereo unspecified)
not listed: [6] | [9]
inactive: all other assays above
